# In PubChem BioAssay:
# Activity calls are given as the source filed them.
# Experiments:
# [1] = system: Plasmodium falciparum Sir2 (PF13_0152, Sir2A); test: pfSir2 binders on small-molecule microarrays, primary screen, biochemical, small-molecule microarray, 635 nm fluorescence (AID 1098); settings: small-molecule microarray binding, fluorescence 635 nm; higher = more signal;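 further: score merges spot fluorescence intensity with its signal-to-noise ratio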
# [2] = small-molecule microarray binders of probe aDKK1, primary screen, biochemical, biotinylated probe, 635/667 nm fluorescence (AID 1099); settings: higher = more signal;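 further: score merges 667nm spot fluorescence with signal to noise across triplicate slides; reference of the scale not given here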
# [3] = small-molecule microarray binders of probe aCHRDL2, primary screen, biochemical, biotinylated probe, 635/667 nm fluorescence (AID 1100); settings: higher = more signal
# [4] = splicing luciferase reporter signal modulators, primary screen, spliceosome inhibition project, cell-based, HEK293, splice +/- reporter (AID 1101); settings: luminescence, 24 h, higher = more signal, called active from +8 up or from −8 down;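 further: HEK293 cells carrying a splicing-competent luciferase reporter gene; test concentration not given here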
# [5] = target: Fibroblast growth factor 10 (Homo sapiens) (UniProt O15520); test: FGF10 binders on small-molecule microarrays, primary screen, biochemical, small-molecule microarray, 635 nm fluorescence (AID 1102); settings: FGF10 binding, fluorescence 635 nm, higher = more signal
# Fibroblast growth factor 10 (Homo sapiens), sequence (O15520 whole entry, looked up): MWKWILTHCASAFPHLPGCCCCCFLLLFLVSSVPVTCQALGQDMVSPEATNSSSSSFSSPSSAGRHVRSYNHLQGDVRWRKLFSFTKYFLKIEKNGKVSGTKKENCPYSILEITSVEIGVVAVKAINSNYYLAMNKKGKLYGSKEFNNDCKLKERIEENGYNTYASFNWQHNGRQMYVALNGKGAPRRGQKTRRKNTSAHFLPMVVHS
# [6] = system: glycogen synthase kinase-3 (GSK3A per assay name; protocol says GSK3B); test: GSK3 binders on small-molecule microarrays, primary screen, biochemical, small-molecule microarray, 635 nm fluorescence, GSK3A (AID 1103); settings: small-molecule microarray binding, fluorescence 635 nm; higher = more signal; further: the record names both GSK3A and GSK3B
# [7] = target: Epidermal growth factor receptor (Homo sapiens) (UniProt P00533); test: EGFR binders on small-molecule microarrays, primary screen, biochemical, small-molecule microarray, 635 nm fluorescence (AID 1104); settings: EGFR binding, higher = more signal;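 further: score merges 667 nm emission intensity with spot signal to noise over triplicate slides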
# Epidermal growth factor receptor (Homo sapiens), sequence (P00533 whole entry, looked up): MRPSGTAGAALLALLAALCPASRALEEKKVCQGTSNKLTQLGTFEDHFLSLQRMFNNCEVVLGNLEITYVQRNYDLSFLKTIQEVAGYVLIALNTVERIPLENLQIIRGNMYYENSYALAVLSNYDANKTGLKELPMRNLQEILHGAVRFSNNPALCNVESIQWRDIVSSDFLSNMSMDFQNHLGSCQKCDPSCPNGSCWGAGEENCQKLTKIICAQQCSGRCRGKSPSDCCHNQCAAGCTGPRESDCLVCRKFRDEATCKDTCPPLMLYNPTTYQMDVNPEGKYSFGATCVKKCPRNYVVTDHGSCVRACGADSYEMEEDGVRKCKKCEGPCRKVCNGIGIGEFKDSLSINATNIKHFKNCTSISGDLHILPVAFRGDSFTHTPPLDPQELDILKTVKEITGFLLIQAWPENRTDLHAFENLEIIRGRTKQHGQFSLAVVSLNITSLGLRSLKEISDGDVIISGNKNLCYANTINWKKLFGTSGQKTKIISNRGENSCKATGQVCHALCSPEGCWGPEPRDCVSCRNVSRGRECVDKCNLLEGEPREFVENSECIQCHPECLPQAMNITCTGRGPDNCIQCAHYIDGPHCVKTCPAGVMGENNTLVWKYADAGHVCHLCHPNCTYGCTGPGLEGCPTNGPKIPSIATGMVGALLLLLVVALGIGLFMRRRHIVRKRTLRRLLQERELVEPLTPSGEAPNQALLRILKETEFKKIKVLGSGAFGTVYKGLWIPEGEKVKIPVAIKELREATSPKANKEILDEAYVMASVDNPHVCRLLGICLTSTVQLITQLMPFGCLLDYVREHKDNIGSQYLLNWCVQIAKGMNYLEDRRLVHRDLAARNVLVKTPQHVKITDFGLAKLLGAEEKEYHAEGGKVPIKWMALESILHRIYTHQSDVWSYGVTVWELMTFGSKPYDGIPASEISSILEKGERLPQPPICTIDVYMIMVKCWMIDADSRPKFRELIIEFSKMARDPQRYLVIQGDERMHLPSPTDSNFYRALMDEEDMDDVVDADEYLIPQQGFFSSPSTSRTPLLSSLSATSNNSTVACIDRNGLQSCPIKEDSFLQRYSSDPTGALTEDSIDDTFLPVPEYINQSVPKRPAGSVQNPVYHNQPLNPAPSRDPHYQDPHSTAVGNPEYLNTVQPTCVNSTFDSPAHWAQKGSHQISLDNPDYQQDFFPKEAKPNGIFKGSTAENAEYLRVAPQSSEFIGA
# [8] = target: Follistatin-related protein 3 (Homo sapiens) (UniProt O95633); test: FSTL3 binders on small-molecule microarrays, primary screen, biochemical, small-molecule microarray, 635 nm fluorescence (AID 1105); settings: FSTL3 binding, higher = more signal;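 further: score merges emission near 667 nm and signal to noise per printed spot across three slides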
# Follistatin-related protein 3 (Homo sapiens), sequence (O95633 whole entry, looked up): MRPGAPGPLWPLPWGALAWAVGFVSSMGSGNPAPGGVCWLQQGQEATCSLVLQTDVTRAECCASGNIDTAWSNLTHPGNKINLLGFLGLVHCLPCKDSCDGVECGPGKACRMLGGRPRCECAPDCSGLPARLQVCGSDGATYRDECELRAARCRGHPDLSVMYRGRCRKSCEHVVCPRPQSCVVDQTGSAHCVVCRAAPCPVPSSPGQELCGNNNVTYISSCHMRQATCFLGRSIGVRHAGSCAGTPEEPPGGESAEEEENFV
# [9] = target: Dickkopf-related protein 1 (Homo sapiens) (UniProt O94907); test: DKK1 binders on small-molecule microarrays, primary screen, biochemical, small-molecule microarray, 635 nm fluorescence scan (AID 1106); settings: DKK1 binding, higher = more signal;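 further: score merges emission near 667 nm with signal to noise over three replicate slides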
# Dickkopf-related protein 1 (Homo sapiens), sequence (O94907 whole entry, looked up): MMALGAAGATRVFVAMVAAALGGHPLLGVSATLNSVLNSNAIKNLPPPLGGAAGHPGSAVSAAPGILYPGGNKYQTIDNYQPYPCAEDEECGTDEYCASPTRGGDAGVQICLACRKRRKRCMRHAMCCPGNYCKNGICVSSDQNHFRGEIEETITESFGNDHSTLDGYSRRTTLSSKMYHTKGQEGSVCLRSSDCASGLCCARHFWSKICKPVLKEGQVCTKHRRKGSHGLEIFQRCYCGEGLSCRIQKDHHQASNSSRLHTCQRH
# [10] = system: Inhibin beta A chain (activin A); test: INHBA (activin A) binders on microarrays, primary screen, biochemical, small-molecule microarray, 635 nm fluorescence scan (AID 1107); settings: small-molecule microarray binding, higher = more signal;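 further: mouse activin A protein probed at 4.33 µg/mL on printed slides; score merges bound-protein fluorescence near 667 nm with spot signal-to-noise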
SMILES,composite z-score [1],composite z-score [2],composite z-score [3],z-score [4],composite z-score [5],composite z-score [6],composite z-score [7],composite z-score [8],composite z-score [9],composite z-score [10]
CCCC#C[Si](O[C@H](CC)c1cn(Cc2cccc(Cl)c2)nn1)(C(C)C)C(C)C,0.377,-0.23,-0.45,-1.01 (inactive),1.11,1.05,0.484,0.566,0.52,-0.121
O=C1O[C@H](c2ccccc2)[C@H](c2ccccc2)N2[C@H]1[C@@H](C(=O)N1CCCCCCC1)[C@]1(C(=O)Nc3ccc(C#CC4=CCCCC4)cc31)[C@H]2c1ccc(OCCO)cc1,1.87,2.63,1.36,-1.68 (inactive),1.46,1.36,1.68,1.66,2.4,1.88
C=CCC(OC(C)=O)[C@@H]1[C@@H](N(Cc2cc3ccccc3o2)C(=O)c2cccc3ccccc23)c2cc(OCCCO)ccc2N1C(=O)c1ccc(-c2ccccc2)cc1 (stereo not given in full),-0.424,0.365,0.531,-1.82 (inactive),0.0822,-0.34,-0.0077,0.176,-0.0541,0.971
O=C1C2C=CC(C(O)CCc3ccccc3)N(Nc3ccccc3F)C2C(=O)N1c1ccccc1 (stereo not given),1.17,0.909,1.09,-0.0383 (inactive),1.25,1.31,0.359,1.31,-0.242,1.04
CCCC[C@@H]1C[C@H]1[C@@H](NC(=O)c1ccco1)c1ccccc1C(F)(F)F,-0.323,2.11,1.39,-0.255 (inactive),0.3,-0.291,-0.127,0.449,-0.316,1.49
COCC(=C=CC[C@@H](O)c1cccc(OCCO)c1)C[C@@H](O)c1ccccn1,0.976,-0.193,-0.355,0.758 (inactive),0.751,0.175,0.101,0.167,0.307,0.565
CC(C)NC(=O)[C@@H]1c2ccccc2C(=O)N(C2Cc3ccccc3C2)[C@H]1c1ccc(CO)cc1,0.959,0.172,0.749,-0.535 (inactive),0.16,0.726,-0.477,0.0389,-0.224,0.175
CC1(C)C2C=C(C(O)C3C=CC4C(=O)NC(=O)C4N3Nc3ccc(Cl)cc3Cl)C[C@@H]1C2 (stereo not given in full),0.213,1.05,1.16,2.5 (inactive),0.808,0.0644,0.27,0.745,-0.214,1.08
CC(C)=CCN[C@H](CO)c1ccccc1,0.38,-0.274,-0.235,-0.795 (inactive),0.795,-0.366,0.149,0.576,0.749,1.01
NC(=O)NCC#Cc1ccc2c(c1)[C@]1(C(=O)N2)[C@H](C(=O)Nc2nc3ccccc3s2)[C@H]2C(=O)O[C@H](c3ccccc3)[C@H](c3ccccc3)N2[C@@H]1c1ccccc1OCCO,1.23,1.83,-0.202,-0.137 (inactive),1.27,0.261,0.997,1.02,1.44,1.08
O=C1O[C@H](c2ccccc2)[C@H](c2ccccc2)N2[C@H]1[C@@H](C(=O)N1CCCCCCC1)[C@]1(C(=O)Nc3ccc(C#CCCO)cc31)[C@H]2c1ccccc1OCCO,2.26,3.11,1.53,-0.207 (inactive),1.76,1.5,2,1.79,2.76,1.84
C[C@H]1C2[C@H](Cc3ccccc3)NC(=O)[C@]23C(=O)N[C@H](Cc2ccccc2)C(=O)N2CCC[C@H]2C(=O)NC/C=C\C/C=C/C3[C@@H]2O[C@]12C (stereo not given in full),0.901,-0.0646,-0.19,-0.925 (inactive),0.428,-0.298,-0.0282,0.801,0.299,0.946
COc1ccc(C#Cc2ccc3c(c2)[C@]2(C(=O)N3)[C@H](C(=O)NC[C@H](O)c3ccccc3)[C@H]3C(=O)O[C@H](c4ccccc4)[C@H](c4ccccc4)N3[C@@H]2c2ccc(O)cc2)cc1,1.16,-0.0262,0.295,-0.993 (inactive),1.02,1.16,0.417,0.768,0.484,0.0998
O=C(c1ccccc1)N1Cc2ccccc2C[C@@]2(COC(c3ccc(OCCCO)cc3)=N2)C1=O,1.5,0.298,0.657,0.372 (inactive),1.1,1.29,0.0545,0.796,0.146,0.7
[N-]=[N+]=Nc1ccccc1[C@H]1OC(c2ccc(OCCCO)cc2)=N[C@@]1(CCS(=O)(=O)c1ccccc1)C(=O)NCC(O)CO (stereo not given in full),1.47,0.766,0.95,-0.662 (inactive),1.24,0.933,-0.214,0.505,-0.415,0.899
COc1cc2c(cc1OC)CN(C(=O)[C@H]1[C@@H]3C(=O)O[C@@H](c4ccccc4)[C@@H](c4ccccc4)N3[C@@H](c3ccc(O)cc3)[C@]13C(=O)Nc1ccc(C#CCCO)cc13)CC2,0.957,0.0325,0.481,0.0673 (inactive),0.398,0.0837,-0.0179,0.249,-0.0546,0.224

SMILES,composite z-score [1],composite z-score [2],composite z-score [3],z-score [4],composite z-score [5],composite z-score [6],composite z-score [7],composite z-score [8],composite z-score [9],composite z-score [10]
COc1cccc(-c2cccc(=O)o2)c1,1.37,0.956,0.513,0.742 (inactive),0.423,-0.21,0.482,0.148,0.143,1.15
[N-]=[N+]=Nc1ccccc1[C@@H]1OC(c2ccc(OCCCO)cc2)=N[C@]1(CCS(=O)(=O)c1ccccc1)C(N)=O,1.37,0.708,1.25,-0.752 (inactive),1.09,1.23,0.0129,1.22,-0.329,0.992
COC(=O)[C@@]1(Cc2ccc(OC)cc2)[C@H]2c3cc(C(=O)N4CCCC4)n(CCN4CNCC4=O)c3C[C@H]2CN1C(=O)c1ccccc1,1.8,2.4,1.41,0.908 (inactive),1.03,-0.16,0.656,-0.711,-0.462,0.949
C[C@@]1([C@@H](NC(=O)c2ccc(-c3ccccc3)cc2)c2ccc(Cl)cc2)C[C@H]1C1CCCCC1,0.78,1.13,1.07,-1.82 (inactive),0.575,0.787,0.0292,0.313,-0.131,0.387
N#Cc1ccc(NN2C(C(O)C(c3ccccc3)c3ccccc3)C=CC3C(=O)N(c4ccccc4)C(=O)C32)cc1 (stereo not given),0.793,0.609,0.725,-0.327 (inactive),1.2,1.28,-0.0158,0.864,-1.06,0.0017
CCCc1cc2c(n1Cc1cc(F)cc(F)c1)C(C)C1CN(C(=O)c3ccccc3)C(C)(C(=O)OC)C21 (stereo not given),1.01,1.28,1.33,-3.1 (inactive),1.21,1.07,0.0159,0.899,0.215,1.27
CN1C(=O)C2C=CC(C(O)C3CC=CCC3)N(N(c3ccccc3)c3ccccc3)C2C1=O (stereo not given),0.206,0.244,0.944,0.773 (inactive),-0.291,-1.64,0.664,0.184,0.175,1.87
CCOC(=O)C[C@H]1[C@H](OC(=O)c2ccc(-c3ccccc3)cc2)[C@@H](NC(=O)Cc2ccc(OC)cc2)c2cc(OCCCO)ccc2N1C(=O)c1ccccc1,-0.168,0.18,0.294,0.122 (inactive),0.219,-0.454,-0.165,-0.0876,-0.384,0.407
O=C1NC(=O)C2C1C=CC(C(O)c1cccs1)N2Nc1ccc(Cl)cc1Cl (stereo not given),1,0.82,1.03,0.569 (inactive),0.438,-1.21,-0.893,-0.375,-0.456,1.03
COC(=O)[C@]1(CCC(=O)OC(C)(C)C)N=C(c2ccc(OCCCO)cc2)O[C@@H]1c1ccccc1CN=[N+]=[N-],1.09,1.09,1.07,-1.03 (inactive),0.432,-0.109,-0.843,-0.307,-0.696,0.26
C=CCC(OC(C)=O)[C@@H]1[C@@H](N(Cc2cccc3ccccc23)C(=O)c2ccc(-c3ccccc3)cc2)c2cc(OCCCO)ccc2N1C(=O)c1ccc2ccccc2c1 (stereo not given in full),-0.101,0.25,0.357,-0.157 (inactive),0.0842,0.293,0.24,0.476,-0.601,1.28
C=CC[C@]1(C(=O)NCCCOC)N=C(c2ccc(OCCCO)cc2)O[C@H]1c1ccccc1CN=[N+]=[N-],1.17,1.45,1.17,0.822 (inactive),0.944,1.22,0.0673,0.612,0.496,1.21
Cc1nc2cc(Br)ccc2c(=O)o1,-0.319,-0.0717,-0.267,0.502 (inactive),0.543,0.778,0.427,0.846,0.436,0.435
C[N+](C)(C)CCCCNC(=O)[C@@H]1C[C@@H]2C(=O)N[C@@H](Cc3ccccc3)C(=O)N2[C@@H]1c1cccc(OCCO)c1,1.32,-0.0907,0.361,-0.379 (inactive),0.849,-0.494,-0.35,0.683,1.49,-0.15
C[N+](C)(C)CCCCNC(=O)[C@H]1C[C@H]2C(=O)N3CCC[C@H]3C(=O)N2[C@H]1c1cccc(OCCO)c1,0.501,0.0086,0.314,0.717 (inactive),0.489,-0.415,-0.142,1.14,1.32,1.08
CC(C)C(=C=CC[C@@H](O)c1ccc(OCCO)cc1)C[C@@H](O)COCc1ccccc1,0.413,-0.133,-0.222,-1.97 (inactive),1.23,0.099,-0.516,0.478,-0.198,0.992
